Experimental data published in PMC7862700, “An all-to-all approach to the identification of sequence-specific readers for epigenetic DNA modifications on cytosine”.

Experiments:
Experiment in all cases: DAPPL (digital affinity profiling via proximity ligation, sequencing); 10 mM Tris-HCl pH 7.5, 50 mM NaCl, 1 mM DTT, 4% glycerol, room temperature, 30 min; GST-TFs on glutathione beads, 16-mer random dsDNA library, 0.1% formaldehyde crosslink after washing; high values mean tight binding
Details in all cases: protein: recombinant; tags: N-terminal GST; dsDNA, one strand shown
ERF = molecular target: T1, ERF (Homo sapiens, UniProt P50548 1-548)
T1 sequence: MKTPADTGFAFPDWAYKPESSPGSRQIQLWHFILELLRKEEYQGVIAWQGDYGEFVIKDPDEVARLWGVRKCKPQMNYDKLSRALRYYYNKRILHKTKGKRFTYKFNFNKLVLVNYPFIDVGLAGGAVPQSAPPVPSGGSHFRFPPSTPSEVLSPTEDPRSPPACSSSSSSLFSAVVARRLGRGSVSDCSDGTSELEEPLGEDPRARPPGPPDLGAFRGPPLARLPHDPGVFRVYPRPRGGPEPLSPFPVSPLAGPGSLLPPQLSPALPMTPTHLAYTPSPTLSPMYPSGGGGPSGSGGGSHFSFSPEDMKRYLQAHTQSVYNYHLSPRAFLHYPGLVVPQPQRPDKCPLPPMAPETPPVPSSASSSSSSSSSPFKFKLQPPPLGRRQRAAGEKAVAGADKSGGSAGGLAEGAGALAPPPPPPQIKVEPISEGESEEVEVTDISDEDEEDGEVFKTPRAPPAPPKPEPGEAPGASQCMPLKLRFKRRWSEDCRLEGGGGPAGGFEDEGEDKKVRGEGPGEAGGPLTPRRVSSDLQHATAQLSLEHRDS
How it was run: (§1)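 Pools of DNA-barcoded human transcription factors, expressed in yeast as GST fusions on glutathione beads and combined with a tag-only sample, were incubated with 200 nmole of a 16-mer random double-stranded DNA library. Incubation took 30 min at room temperature in Tris/NaCl/DTT/glycerol buffer and was followed by washing, 0.1% formaldehyde crosslinking, proximity ligation (BsaI/T4 ligase, 1 h, 37 °C), PCR amplification and sequencing on an Illumina NextSeq500. Binding signal is the ratio of a hexamer's read frequency for a factor to its frequency for the tag-only sample.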

ETV3L = molecular target: T2, ETV3L (Homo sapiens, UniProt Q6ZN32 1-361)
T2 sequence: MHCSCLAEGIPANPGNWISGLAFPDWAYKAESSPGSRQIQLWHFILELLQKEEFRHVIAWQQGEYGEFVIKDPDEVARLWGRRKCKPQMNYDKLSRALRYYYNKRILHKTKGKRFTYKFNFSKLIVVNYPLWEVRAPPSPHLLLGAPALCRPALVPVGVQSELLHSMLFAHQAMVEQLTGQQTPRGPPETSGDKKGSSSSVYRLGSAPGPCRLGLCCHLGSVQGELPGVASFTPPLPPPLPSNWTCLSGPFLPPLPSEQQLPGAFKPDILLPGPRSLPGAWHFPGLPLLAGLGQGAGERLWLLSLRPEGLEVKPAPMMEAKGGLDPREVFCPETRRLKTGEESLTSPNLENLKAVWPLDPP
How it was run: as §1

ETS2 = molecular target: T3, ETS2 (Homo sapiens, UniProt P15036 1-469)
T3 sequence: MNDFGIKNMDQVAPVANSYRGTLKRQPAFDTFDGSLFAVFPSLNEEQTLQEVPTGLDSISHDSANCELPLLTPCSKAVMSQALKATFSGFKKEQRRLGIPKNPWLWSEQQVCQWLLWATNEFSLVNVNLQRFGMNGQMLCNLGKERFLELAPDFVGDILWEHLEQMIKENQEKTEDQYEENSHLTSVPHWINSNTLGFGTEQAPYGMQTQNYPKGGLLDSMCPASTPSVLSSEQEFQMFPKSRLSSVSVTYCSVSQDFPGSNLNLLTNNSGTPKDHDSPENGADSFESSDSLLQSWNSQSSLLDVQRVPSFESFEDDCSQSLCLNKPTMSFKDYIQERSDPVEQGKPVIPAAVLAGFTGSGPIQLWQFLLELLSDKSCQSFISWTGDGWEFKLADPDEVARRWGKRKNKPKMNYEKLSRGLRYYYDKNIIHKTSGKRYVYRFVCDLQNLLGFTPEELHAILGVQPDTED
How it was run: as §1

SPDEF = molecular target: T4, SPDEF (Homo sapiens, UniProt O95238 1-335)
T4 sequence: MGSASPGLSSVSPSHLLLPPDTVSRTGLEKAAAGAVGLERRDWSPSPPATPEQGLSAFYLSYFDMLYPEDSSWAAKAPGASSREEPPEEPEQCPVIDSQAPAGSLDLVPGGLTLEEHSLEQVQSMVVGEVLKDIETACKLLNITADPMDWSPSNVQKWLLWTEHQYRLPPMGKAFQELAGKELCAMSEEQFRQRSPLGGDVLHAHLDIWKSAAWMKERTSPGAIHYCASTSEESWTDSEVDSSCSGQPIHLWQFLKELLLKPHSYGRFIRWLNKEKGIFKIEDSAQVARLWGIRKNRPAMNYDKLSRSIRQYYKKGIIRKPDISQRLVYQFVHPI
How it was run: as §1

ETV7 = molecular target: T5, ETV7 (Homo sapiens, UniProt Q9Y603 1-341)
T5 sequence: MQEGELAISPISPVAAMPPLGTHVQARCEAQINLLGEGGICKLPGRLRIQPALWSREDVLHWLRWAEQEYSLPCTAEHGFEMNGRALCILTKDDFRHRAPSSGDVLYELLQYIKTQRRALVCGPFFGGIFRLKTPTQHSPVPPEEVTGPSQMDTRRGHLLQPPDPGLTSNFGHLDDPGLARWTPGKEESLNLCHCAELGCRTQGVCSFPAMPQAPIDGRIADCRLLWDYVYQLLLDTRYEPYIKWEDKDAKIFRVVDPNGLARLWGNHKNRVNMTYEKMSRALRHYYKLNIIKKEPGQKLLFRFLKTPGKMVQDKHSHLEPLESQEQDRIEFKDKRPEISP
How it was run: as §1

ELF5 = molecular target: T6, ELF5 (Homo sapiens, UniProt Q9UKW6-2 1-255)
T6 sequence: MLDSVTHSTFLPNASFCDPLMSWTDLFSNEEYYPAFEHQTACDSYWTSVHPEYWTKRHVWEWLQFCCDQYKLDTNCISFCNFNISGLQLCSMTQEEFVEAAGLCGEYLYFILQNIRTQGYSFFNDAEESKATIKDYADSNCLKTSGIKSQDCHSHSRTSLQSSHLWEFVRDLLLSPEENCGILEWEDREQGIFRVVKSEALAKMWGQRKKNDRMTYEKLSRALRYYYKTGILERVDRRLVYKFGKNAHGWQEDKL
How it was run: as §1

ETV3 = molecular target: T7, ETV3 (Homo sapiens, UniProt P41162-2 1-143)
T7 sequence: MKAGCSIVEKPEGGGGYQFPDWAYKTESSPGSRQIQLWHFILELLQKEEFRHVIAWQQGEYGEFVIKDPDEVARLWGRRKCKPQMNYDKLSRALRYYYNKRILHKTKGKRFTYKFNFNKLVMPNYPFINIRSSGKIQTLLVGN
How it was run: as §1

ETV6 = ETV6 (Homo sapiens, UniProt P41212 1-452)
ETV6, sequence (P41212 whole entry): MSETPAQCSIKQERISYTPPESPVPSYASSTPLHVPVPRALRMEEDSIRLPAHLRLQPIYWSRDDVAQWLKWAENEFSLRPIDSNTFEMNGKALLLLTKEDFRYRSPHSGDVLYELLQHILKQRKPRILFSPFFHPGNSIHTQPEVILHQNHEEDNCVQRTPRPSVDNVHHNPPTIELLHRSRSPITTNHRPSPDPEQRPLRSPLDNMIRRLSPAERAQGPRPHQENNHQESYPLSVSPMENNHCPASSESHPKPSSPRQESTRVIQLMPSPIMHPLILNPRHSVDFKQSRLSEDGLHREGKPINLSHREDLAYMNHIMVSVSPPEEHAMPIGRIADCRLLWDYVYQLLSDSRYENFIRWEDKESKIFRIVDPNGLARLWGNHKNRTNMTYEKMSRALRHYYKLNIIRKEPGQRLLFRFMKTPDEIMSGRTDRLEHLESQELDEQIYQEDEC
How it was run: as §1

Sequence	binding signal (ERF)	binding signal (ETV3L)	binding signal (ETS2)	binding signal (SPDEF)	binding signal (ETV7)	binding signal (ELF5)	binding signal (ETV3)	binding signal (ETV6)
CGCCTT	1.35 fold enrichment (6-mer frequency, TF over GST control)	1.29 fold enrichment (6-mer frequency, TF over GST control)	1.3 fold enrichment (6-mer frequency, TF over GST control)	1.3 fold enrichment (6-mer frequency, TF over GST control)	1.34 fold enrichment (6-mer frequency, TF over GST control)	1.52 fold enrichment (6-mer frequency, TF over GST control)	1.45 fold enrichment (6-mer frequency, TF over GST control)	1.52 fold enrichment (6-mer frequency, TF over GST control)
GATTCC	1.15 fold enrichment (6-mer frequency, TF over GST control)	1.22 fold enrichment (6-mer frequency, TF over GST control)	1.14 fold enrichment (6-mer frequency, TF over GST control)	1.29 fold enrichment (6-mer frequency, TF over GST control)	1.11 fold enrichment (6-mer frequency, TF over GST control)	1.21 fold enrichment (6-mer frequency, TF over GST control)	1.24 fold enrichment (6-mer frequency, TF over GST control)	1.14 fold enrichment (6-mer frequency, TF over GST control)
CTTAGA	1.18 fold enrichment (6-mer frequency, TF over GST control)	1.17 fold enrichment (6-mer frequency, TF over GST control)	1.06 fold enrichment (6-mer frequency, TF over GST control)	1.16 fold enrichment (6-mer frequency, TF over GST control)	1.07 fold enrichment (6-mer frequency, TF over GST control)	1.04 fold enrichment (6-mer frequency, TF over GST control)	1.07 fold enrichment (6-mer frequency, TF over GST control)	1.11 fold enrichment (6-mer frequency, TF over GST control)
CTCGTC	1.4 fold enrichment (6-mer frequency, TF over GST control)	1.24 fold enrichment (6-mer frequency, TF over GST control)	1.46 fold enrichment (6-mer frequency, TF over GST control)	1.35 fold enrichment (6-mer frequency, TF over GST control)	1.46 fold enrichment (6-mer frequency, TF over GST control)	1.32 fold enrichment (6-mer frequency, TF over GST control)	1.34 fold enrichment (6-mer frequency, TF over GST control)	1.46 fold enrichment (6-mer frequency, TF over GST control)
CCGTTT	1.33 fold enrichment (6-mer frequency, TF over GST control)	1.45 fold enrichment (6-mer frequency, TF over GST control)	1.4 fold enrichment (6-mer frequency, TF over GST control)	1.57 fold enrichment (6-mer frequency, TF over GST control)	1.49 fold enrichment (6-mer frequency, TF over GST control)	1.51 fold enrichment (6-mer frequency, TF over GST control)	1.52 fold enrichment (6-mer frequency, TF over GST control)	1.53 fold enrichment (6-mer frequency, TF over GST control)
CCGAAT	1.35 fold enrichment (6-mer frequency, TF over GST control)	1.24 fold enrichment (6-mer frequency, TF over GST control)	1.22 fold enrichment (6-mer frequency, TF over GST control)	1.17 fold enrichment (6-mer frequency, TF over GST control)	1.12 fold enrichment (6-mer frequency, TF over GST control)	1.1 fold enrichment (6-mer frequency, TF over GST control)	1.12 fold enrichment (6-mer frequency, TF over GST control)	1.22 fold enrichment (6-mer frequency, TF over GST control)
GTTGCT	1.27 fold enrichment (6-mer frequency, TF over GST control)	1.26 fold enrichment (6-mer frequency, TF over GST control)	1.22 fold enrichment (6-mer frequency, TF over GST control)	1.27 fold enrichment (6-mer frequency, TF over GST control)	1.38 fold enrichment (6-mer frequency, TF over GST control)	1.27 fold enrichment (6-mer frequency, TF over GST control)	1.51 fold enrichment (6-mer frequency, TF over GST control)	1.29 fold enrichment (6-mer frequency, TF over GST control)
TATTGT	1.44 fold enrichment (6-mer frequency, TF over GST control)	1.32 fold enrichment (6-mer frequency, TF over GST control)	1.37 fold enrichment (6-mer frequency, TF over GST control)	1.3 fold enrichment (6-mer frequency, TF over GST control)	1.35 fold enrichment (6-mer frequency, TF over GST control)	1.23 fold enrichment (6-mer frequency, TF over GST control)	1.34 fold enrichment (6-mer frequency, TF over GST control)	1.33 fold enrichment (6-mer frequency, TF over GST control)
AACTCT	1.33 fold enrichment (6-mer frequency, TF over GST control)	1.27 fold enrichment (6-mer frequency, TF over GST control)	1.32 fold enrichment (6-mer frequency, TF over GST control)	1.35 fold enrichment (6-mer frequency, TF over GST control)	1.24 fold enrichment (6-mer frequency, TF over GST control)	1.35 fold enrichment (6-mer frequency, TF over GST control)	1.34 fold enrichment (6-mer frequency, TF over GST control)	1.33 fold enrichment (6-mer frequency, TF over GST control)
CTGACT	1.33 fold enrichment (6-mer frequency, TF over GST control)	1.22 fold enrichment (6-mer frequency, TF over GST control)	1.42 fold enrichment (6-mer frequency, TF over GST control)	1.22 fold enrichment (6-mer frequency, TF over GST control)	1.33 fold enrichment (6-mer frequency, TF over GST control)	1.32 fold enrichment (6-mer frequency, TF over GST control)	1.28 fold enrichment (6-mer frequency, TF over GST control)	1.24 fold enrichment (6-mer frequency, TF over GST control)
TACTAT	1.38 fold enrichment (6-mer frequency, TF over GST control)	1.25 fold enrichment (6-mer frequency, TF over GST control)	1.37 fold enrichment (6-mer frequency, TF over GST control)	1.37 fold enrichment (6-mer frequency, TF over GST control)	1.35 fold enrichment (6-mer frequency, TF over GST control)	1.27 fold enrichment (6-mer frequency, TF over GST control)	1.36 fold enrichment (6-mer frequency, TF over GST control)	1.39 fold enrichment (6-mer frequency, TF over GST control)
TTGCCT	1.18 fold enrichment (6-mer frequency, TF over GST control)	1.34 fold enrichment (6-mer frequency, TF over GST control)	1.24 fold enrichment (6-mer frequency, TF over GST control)	1.18 fold enrichment (6-mer frequency, TF over GST control)	1.23 fold enrichment (6-mer frequency, TF over GST control)	1.19 fold enrichment (6-mer frequency, TF over GST control)	1.14 fold enrichment (6-mer frequency, TF over GST control)	1.1 fold enrichment (6-mer frequency, TF over GST control)
